Test results taken from PubChem BioAssay (EPA / NIEHS).
The source made the active and inactive calls. Rule for the calls: active = hit-call score of the fitted dose curve at least 0.9, where 1 is the maximum; inactive = score below 0.9.

read-out: Interleukin-8 (IL8), CXCL8 (gene 3576); assay: BSK_CASM3C_IL8: BioMAP Diversity Plus: CASM3C Assay for Interleukin-8 (IL8) Biomarker Activity (AID 2283042); settings: primary human coronary artery smooth muscle cells; actives raise or lower the signal;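 note: IL-8 protein level quantified by ELISA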

Row | Compound | outcome | AC50
1 | CCC(C)(CC)c1cc(NC(=O)c2c(OC)cccc2OC)on1 | inactive | –
2 | Nn1cnnc1 | inactive | –
3 | CCCCCCCCOC(=O)c1ccccc1C(=O)OCCCCCCCC | inactive | –
4 | Clc1ccc(Cl)cc1 | inactive | –
5 | Cc1ccccc1O | inactive | –
6 | Cc1cc(-c2ccc(N)c(C)c2)ccc1N | inactive | –
7 | CC#Cc1cc(C)nc(Nc2ccccc2)n1 | inactive | –
8 | CO/C=C(/C(=O)OC)c1ccccc1COc1cccc(C(F)(F)F)n1 | – | 3.94 µM (active)
9 | ClC1=C(Cl)[C@]2(Cl)[C@@H]3[C@@H](Cl)[C@H]4O[C@H]4[C@@H]3C1(Cl)C2(Cl)Cl | inactive | –
10 | C=CC(=O)NCNC(=O)C=C | inactive | –
11 | CCCCCCCCCc1ccc(O)cc1 | – | 33 µM (active)
12 | N#Cc1ccc(N(CC(N)=O)CC(F)(F)F)cc1C(F)(F)F | inactive | –
13 | CCC(C)(c1ccc(O)cc1)c1ccc(O)cc1 | inactive | –
14 | O=C(N[C@H]1CN2CCC1CC2)c1cc2ccoc2cn1 | inactive | –
15 | ClC1=C(Cl)[C@]2(Cl)[C@@H]3[C@@H]4C[C@@H]([C@H]5O[C@@H]45)[C@@H]3[C@@]1(Cl)C2(Cl)Cl | inactive | –
16 | O=C(NC(=O)c1cc(F)c(F)cc1Cl)Nc1cc(F)ccc1N1CCC(C(=O)O)CC1 | inactive | –
17 | O=S(=O)(O)C(F)(F)C(F)(F)C(F)(F)C(F)(F)C(F)(F)C(F)(F)F | inactive | –

Row | Compound | outcome | AC50
18 | C1CC2OC2CC1C1CO1 (stereo not given) | inactive | –
19 | ClC1=C(Cl)[C@]2(Cl)[C@@H]3[C@H]4C[C@H]([C@@H]5O[C@H]45)[C@@H]3[C@@]1(Cl)C2(Cl)Cl | inactive | –
20 | C[C@]12CCC(=O)C=C1CC[C@@H]1[C@@H]2CC[C@]2(C)C(=O)CC[C@@H]12 | inactive | –
21 | CCC(C)c1cc([N+](=O)[O-])cc([N+](=O)[O-])c1O (stereo not given) | inactive | –
22 | CCC(=O)O[C@H]1CC[C@H]2[C@@H]3CCC4=CC(=O)CC[C@]4(C)[C@H]3CC[C@]12C | inactive | –
23 | Clc1ccc(C(Cl)(Cl)Cl)cc1 | inactive | –
24 | Oc1ccc(Cl)cc1Cl | inactive | –
25 | C[C@]12CCC(=O)C=C1CC[C@@H]1[C@@H]2CC[C@@]2(C)[C@H]1CC[C@]2(C)O | inactive | –
26 | CC(C)C(=O)OCC(C)(C)C(OC(=O)C(C)C)C(C)C (stereo not given) | inactive | –
27 | O=NN(c1ccccc1)c1ccccc1 | inactive | –
28 | Oc1ccc(C(c2ccc(O)cc2)(C(F)(F)F)C(F)(F)F)cc1 | inactive | –
29 | CCCCCCOC(=O)c1ccccc1C(=O)OCCCCCC | inactive | –
30 | Sc1ccccc1 | inactive | –
31 | Clc1ccc(C(c2ccccc2Cl)C(Cl)(Cl)Cl)cc1 (stereo not given) | inactive | –
32 | c1cc2ccc3cccc4ccc(c1)c2c34 | inactive | –
33 | CCCN(CCC)N=O | inactive | –

read-out: Human Leukocyte Antigen - DR isotype (HLADR), HLA-DRA (gene 3122); assay: BSK_CASM3C_HLADR: BioMAP Diversity Plus: CASM3C Assay for Human Leukocyte Antigen - DR isotype (HLADR) Biomarker Activity (AID 2283043); settings: primary human coronary artery smooth muscle cells; actives raise or lower the signal;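 note: cell-surface HLA-DR protein level quantified by ELISA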

Row | Compound | outcome | AC50
34 | CCC(C)(CC)c1cc(NC(=O)c2c(OC)cccc2OC)on1 | inactive | –
35 | Nn1cnnc1 | inactive | –
36 | CCCCCCCCOC(=O)c1ccccc1C(=O)OCCCCCCCC | inactive | –
37 | Clc1ccc(Cl)cc1 | inactive | –
38 | Cc1ccccc1O | inactive | –
39 | Cc1cc(-c2ccc(N)c(C)c2)ccc1N | inactive | –
40 | CC#Cc1cc(C)nc(Nc2ccccc2)n1 | inactive | –
41 | CO/C=C(/C(=O)OC)c1ccccc1COc1cccc(C(F)(F)F)n1 | inactive | –
42 | ClC1=C(Cl)[C@]2(Cl)[C@@H]3[C@@H](Cl)[C@H]4O[C@H]4[C@@H]3C1(Cl)C2(Cl)Cl | inactive | –
43 | C=CC(=O)NCNC(=O)C=C | inactive | –
44 | CCCCCCCCCc1ccc(O)cc1 | – | 31.4 µM (active)
45 | N#Cc1ccc(N(CC(N)=O)CC(F)(F)F)cc1C(F)(F)F | inactive | –
46 | CCC(C)(c1ccc(O)cc1)c1ccc(O)cc1 | inactive | –
47 | O=C(N[C@H]1CN2CCC1CC2)c1cc2ccoc2cn1 | inactive | –
48 | ClC1=C(Cl)[C@]2(Cl)[C@@H]3[C@@H]4C[C@@H]([C@H]5O[C@@H]45)[C@@H]3[C@@]1(Cl)C2(Cl)Cl | inactive | –
49 | O=C(NC(=O)c1cc(F)c(F)cc1Cl)Nc1cc(F)ccc1N1CCC(C(=O)O)CC1 | inactive | –

Row | Compound | outcome | AC50
50 | O=S(=O)(O)C(F)(F)C(F)(F)C(F)(F)C(F)(F)C(F)(F)C(F)(F)F | inactive | –
51 | C1CC2OC2CC1C1CO1 (stereo not given) | inactive | –
52 | ClC1=C(Cl)[C@]2(Cl)[C@@H]3[C@H]4C[C@H]([C@@H]5O[C@H]45)[C@@H]3[C@@]1(Cl)C2(Cl)Cl | inactive | –
53 | C[C@]12CCC(=O)C=C1CC[C@@H]1[C@@H]2CC[C@]2(C)C(=O)CC[C@@H]12 | inactive | –
54 | CCC(C)c1cc([N+](=O)[O-])cc([N+](=O)[O-])c1O (stereo not given) | – | 14.6 µM (active)
55 | CCC(=O)O[C@H]1CC[C@H]2[C@@H]3CCC4=CC(=O)CC[C@]4(C)[C@H]3CC[C@]12C | inactive | –
56 | Clc1ccc(C(Cl)(Cl)Cl)cc1 | inactive | –
57 | Oc1ccc(Cl)cc1Cl | inactive | –
58 | C[C@]12CCC(=O)C=C1CC[C@@H]1[C@@H]2CC[C@@]2(C)[C@H]1CC[C@]2(C)O | inactive | –
59 | CC(C)C(=O)OCC(C)(C)C(OC(=O)C(C)C)C(C)C (stereo not given) | inactive | –
60 | O=NN(c1ccccc1)c1ccccc1 | inactive | –
61 | Oc1ccc(C(c2ccc(O)cc2)(C(F)(F)F)C(F)(F)F)cc1 | inactive | –
62 | CCCCCCOC(=O)c1ccccc1C(=O)OCCCCCC | inactive | –
63 | Sc1ccccc1 | inactive | –
64 | Clc1ccc(C(c2ccccc2Cl)C(Cl)(Cl)Cl)cc1 (stereo not given) | – | 17.6 µM (active)
65 | c1cc2ccc3cccc4ccc(c1)c2c34 | inactive | –
